# TDP1 cell noCPT: qHTS for Inhibitors of human tyrosyl-DNA phosphodiesterase 1 (TDP1): qHTS in cells in absence of CPT | actives 15% (n = 420,000) | Potency, µM (series often up to 46.2 µM), inactives show top-dose activity change, negative = growth inhibition, usual class: inhibitors | DT40 Tdp1-/- hTDP1 cells, no CPT, ATP luminescence, 48 h; also: potency is read from the fitted curve at half-maximal effect; nearly all actives have a fitted effect of over 55% in size
#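 Compound effects on proliferation are scored in DT40 Tdp1-/-;hTDP1 cells in the absence of CPT. ATP levels (CellTiter-Glo luminescence) are recorded after a ≥48 hr, 37 °C incubation.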
# IL-1B inflam inh: inflammasome signaling inhibition, IL-1 beta readout. actives 4.7% (n = 360,000). activity change, % at 57.5 µM. THP-1 LPS/ATP IL-1B secretion, AlphaLISA, 16 h; active compounds read low; in the data active = activity change below about -50%; inconclusive = mostly about -30% to -49%
#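 Secreted IL-1B measured by AlphaLISA bead assay after 16 h compound exposure of THP-1 cells; compounds (final up to 57.5 uM) added 1 h before LPS (250 ng/mL) and ATP (1.25 mM) stimulation; lower signal means less secretion.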
# TDP1 cell CPT: growth inhibition of DT40 Tdp1-/-;hTDP1 cells with camptothecin (screen for TDP1 inhibitors) | chicken DT40 Tdp1-/-;hTDP1 cells + 20 nM CPT, ATP luminescence, 48 h | Potency, µM (titrated, usually from 46.2 µM), for the others: top-dose activity change, negative = growth inhibition, usual class: inhibitors | actives 12% (n = 420,000); also: potency is read from the fitted curve at half-maximal effect; nearly all actives have a fitted effect of over 55% in size
#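 Chicken DT40 Tdp1-/- cells stably complemented with human TDP1 were seeded at 400 cells/well in medium containing 20 nM camptothecin, exposed to pin-transferred compounds, and grown at 37 °C for at least 48 hr. Viability was read as ATP luminescence.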
# HT1080 IDH1KD tx: toxicity to HT-1080 IDH1 knockdown cells (counter line). actives 2% (n = 360,000). HT-1080 IDH1 knockdown viability, ATP luminescence, 48 h. Potency, µM (top dose mostly 46.1 µM), for inactives: at the highest dose activity, negative = toxicity, hits mostly cytotoxic. AID 686971;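 also: potency is read from the fitted curve at half-maximal effect; 0% = DMSO wells and -100% = cell-free medium wells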
#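 HT-1080-IDH1KD cells (IDH1 knocked down), 750/well in RPMI with 5% FBS, treated with compound 48 h at 37 degrees C. Viability by CellTiter-Glo luminescence, normalised to DMSO and no-cell wells; concentration-response curves classed.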
# HT1080NT lethal: kills 2HG-producing HT-1080-NT fibrosarcoma cells; AID 686970; Potency, µM (top dose mostly 46.1 µM), inactives show at the highest dose activity, negative = less viability, actives largely listed as cytotoxic; HT-1080-NT fibrosarcoma viability, CellTiter-Glo ATP luminescence, 48 h; actives 1.6% (n = 360,000);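 also: NT is the 2HG producing partner of a matched IDH1 knockdown line; potency is read from the fitted curve at half-maximal effect; 0% = DMSO-treated cells and -100% = media-only wells without cells; nearly all actives have a fitted effect of over 55% in size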
#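 A 48-hour cytotoxicity screen used HT-1080-NT cells plated 2 hours before compound delivery. ATP-based CellTiter-Glo luminescence measured viability, normalized to DMSO and no-cell controls.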
# An asterisk follows results filed as active; ? = inconclusive; . = no result shown; [ ] = remark or other dose. Hits are enriched below; roughly 19% of the tested compounds scored in any of these assays. Unless noted, calls follow the shape of the dose curve; as a rule, active = well fitted curve in the direction sought with a large enough effect; inconclusive = small, poorly fitted or top-dose-only effect, or another doubt; inactive = no such curve, though single readings can be large; an effect the other way counts as inactive or inconclusive. Unless noted, % is scaled to controls: 0 for no effect and ±100 for the full control effect.
SMILES,TDP1 cell noCPT,IL-1B inflam inh,TDP1 cell CPT,HT1080 IDH1KD tx,HT1080NT lethal
Cc1ccc2nc(N(CCCN(C)C)C(=O)c3ccco3)sc2c1,?,-11,?,-16%,-6%
COC(=O)[C@]12CCCCC=C1N(Cc1ccccc1)C(=O)[C@H](CC(=O)NCCCN1CCCC1=O)C2,-17%,-4,-1%,12%,10%
CN(Cc1ccccc1)c1ccc2nnc(-c3ccccc3)n2n1,?,-26,?,0%,-4%
Cc1nc(C(F)(F)F)ccc1C(=O)Nc1ccc2ccccc2n1,-3%,-8,-30%,-1%,-6%
CCCc1cc(=O)[nH]c(SCc2nc(-c3ccc(OC)cc3)no2)n1,-29%,.,?,.,.
COc1cccc(-c2nc(NCc3cccnc3)c3ccccc3n2)c1O,-21%,34,2%,-25%,-11%
Cn1nc(C(C)(C)C)cc1NC(=O)C1(C)CCN1C(=O)CC(c1ccccc1)c1ccccc1 (stereo not drawn),18µM*,-20,18µM*,-6%,6%
COc1ccc(CCNC(=O)C2CCN(S(=O)(=O)c3c(C)noc3/C=C/c3ccc(C)cc3)CC2)cc1OC,-19%,.,-18%,.,.
CC1CCCCN1C(=O)c1cc2nc(-c3ccccc3)cc(-c3ccccc3)n2n1 (stereo not drawn),23µM*,-61*,16µM*,?,?
Cc1ccc(C)c(N(C(=O)Cn2nnc3ccccc32)C(C(=O)NC(C)(C)C)c2ccsc2)c1 (stereo not drawn),?,30,23µM*,-13%[9.24 µM],4%
CC1CCN(C(=O)COC(=O)c2ccc3c(c2)C(=O)N(Cc2ccco2)C3=O)CC1,-21%,27,1%,1%,6%
Cc1ccc(NC(=O)C2CCN(C(=O)c3sc4nc[nH]c(=O)c4c3C)CC2)cc1F,-17%,.,-9%,.,.
Oc1ccc2ccccc2c1/C=N/Nc1nnc(-c2ncc[nH]2)c2ccccc12,5.2µM*,69,5.2µM*,5.2µM*,5.8µM*
CC(C)COC(=O)N1CCCCC1c1cc(C(=O)NCc2ccc(F)cc2)no1 (stereo not drawn),21µM*,-12,?,-20%,-6%
C(=Cc1cccnc1)c1ccncc1,?,-16,-29%,7%,23%
Cc1cccc(NC(=O)c2cc(-c3ccccn3)nc3ccccc23)c1C,13µM*,-27,23µM*,-21%,?
Cn1nc(C(C)(C)C)cc1N1C(=O)CCC1(C)C(=O)NCc1ccccc1 (stereo not drawn),4%,7,-2%,21%,?
O=C(c1ccco1)c1cn[nH]c1-c1ccc(Cl)cc1O,?,-9,?,-18%,-8%
CCOC(=O)c1cnn(-c2ccc([N+](=O)[O-])cc2)c1N,-13%,?,-19%,1%,1%
O=C(C[C@@H]1C/C=C\C[C@H](NC(=O)OCC2c3ccccc3-c3ccccc32)C(=O)OC[C@@H]2CCCN2C1=O)NCCO,10µM*,18,4.6µM*,6%,-7%
S=C1NC[C@H](Cc2ccccc2)N1CC1CCN(CCCC2CCCC2)CC1,?,-67*,?,0%,-11%
O=C(/C=C/c1cccc([N+](=O)[O-])c1)NC(=S)Nc1ccc(CN2CCOCC2)cc1,18µM*,-94*,16µM*,0%,5%
COc1ccccc1NC(=O)CCNS(=O)(=O)c1ccc2c(c1)CC(C)N2C(=O)C1CC1 (stereo not drawn),?,0,?,1%,2%
CCOC(=O)Nc1ccc2c(c1)N(CCCN(C)C)c1ccccc1CC2,?,-10,23µM*,-4%,-25%
COCCn1c(SCC(=O)NCCCN2CCCC2=O)nc2ccccc2c1=O,4%,10,0%,8%,14%
SMILES,TDP1 cell noCPT,IL-1B inflam inh,TDP1 cell CPT,HT1080 IDH1KD tx,HT1080NT lethal
CCCCn1c2ccc(F)cc2c2nnc(SCCN(CC)CC)nc21,26µM*,.,21µM*,.,.
Cc1cccc(CCNC(=O)C2CCN(c3ncnc4c3nc3n4CCCCC3)CC2)c1,4%,.,3%,.,.
O=C1CS/C(=N/N=C/c2ccccc2OS(=O)(=O)c2ccccc2)N1,1µM*,23,1µM*,6%,0%
CC(=O)c1cc(-c2ccccc2)n(CCC(=O)NC2CCCCCCC2)c1C,23µM*,-24,?,-27%,?
CCn1c(SCC(=O)N2CCc3ccccc3C2)nc2c1c(=O)n(C)c(=O)n2C,-26%,51,23µM*,3%,14%
CCOc1cc(/C=C(/C#N)c2nc3ccccc3[nH]2)ccc1Oc1ccc([N+](=O)[O-])cn1,?,?,13µM*,0%,-13%
CCSc1ccc(-c2nn(-c3ccccc3)cc2/C=C(/C#N)C(=O)NCCCOC)cc1,1%,19,-5%,0%,-1%
Clc1ccc(-c2cnc3n2CCC3)cc1,-28%,-14,-23%,?,35µM*
O=C1CCCN1c1ccc(S(=O)(=O)NCCc2ccc(Cl)cc2)cc1,?,16,?,?,-18%
COc1ccc(-c2noc(CN(C(C)C)S(=O)(=O)c3ccc(Br)cc3)n2)cc1,23µM*,.,?,.,.
CC(C)(C)[C@@H]1COC(=O)[C@H](Cc2ccc(F)cc2)CC/C=C\C[C@H](CC(=O)N(CCO)Cc2ccccc2)C(=O)N1,9.2µM*,?,9.2µM*,?,?
C/C(=N\NS(=O)(=O)c1ccc(C)cc1)c1cccs1,-30%,-16,-2%,-2%,1%
Cc1ccc(OCCNS(=O)(=O)c2ccc(N3CCCC3=O)cc2)cc1C,6.5µM*,13,6.5µM*,-2%,?
CCC(C)NC(=O)C(Cc1ccccc1)NS(=O)(=O)c1ccc2c(c1)oc(=O)n2C (stereo not drawn),32%,-15,-3%,10%,10%
Cc1cccc(N(CC(=O)NC2CCCCC2)C(=O)CCC(=O)Nc2nccs2)c1,1%,0,17%,1%,1%
Cn1nc(C(C)(C)C)c([N+](=O)[O-])c1C(=O)Nc1ccc(Br)cc1,23µM*,-29,?,-26%,?
COc1ccccc1N1CCN(c2nc(CNC(=O)C3CC34CCCC4)nc3ccccc23)CC1 (stereo not drawn),21µM*,.,-13%[9.04 µM],.,.

# High-throughput results from PubChem BioAssay.
